# A selection: hits, their analogues and other compounds. The true share with any hit is near 2.5%.
# PTAP-TSG101 blk: blocks PTAP binding to human TSG101, validation; Q99816; Fluorescence polarization, FITC-PTAP peptide/Tsg101, 20 min; Potency, µM (series often up to 115 µM), most hits filed as inhibitors; 44,000 tested, under 10 active; AID 1347069
#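 FITC-labeled PTAP peptide (50 nM final) binding to Tsg101 binding domain (10 uM final) read by fluorescence polarization after 20 min at r.t. in HEPES pH 7.5 buffer. Actives by CRC class, <25 µM.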
# NTMT1 inhibitor: inhibitors of human N-terminal methyltransferase NTMT1; NTMT1 MTase-Glo SAH luminescence, purified enzyme; Potency, µM (doses to about 114 µM), actives largely listed as inhibitors; 59,000 tested, 2.5% active; AID 1645870; Q9BV86; further: nearly all actives have a fitted effect of over 65% in size
# Target sequence (Q9BV86 whole entry, looked up): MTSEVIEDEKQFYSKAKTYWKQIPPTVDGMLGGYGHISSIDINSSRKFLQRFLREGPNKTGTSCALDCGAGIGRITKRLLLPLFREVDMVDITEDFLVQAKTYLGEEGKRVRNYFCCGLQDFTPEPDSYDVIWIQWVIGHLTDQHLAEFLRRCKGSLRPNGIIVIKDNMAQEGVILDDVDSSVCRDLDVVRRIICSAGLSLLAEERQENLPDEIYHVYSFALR
# GALK inhibitor: inhibitors of human galactokinase (GALK) | recombinant GALK, Kinase-Glo ATP luminescence, 1 h | Potency, µM (doses to about 57.5 µM), hits mostly inhibitors | 44,000 tested, under 10 active | AID 1347072
# Target sequence (P51570 whole entry, looked up): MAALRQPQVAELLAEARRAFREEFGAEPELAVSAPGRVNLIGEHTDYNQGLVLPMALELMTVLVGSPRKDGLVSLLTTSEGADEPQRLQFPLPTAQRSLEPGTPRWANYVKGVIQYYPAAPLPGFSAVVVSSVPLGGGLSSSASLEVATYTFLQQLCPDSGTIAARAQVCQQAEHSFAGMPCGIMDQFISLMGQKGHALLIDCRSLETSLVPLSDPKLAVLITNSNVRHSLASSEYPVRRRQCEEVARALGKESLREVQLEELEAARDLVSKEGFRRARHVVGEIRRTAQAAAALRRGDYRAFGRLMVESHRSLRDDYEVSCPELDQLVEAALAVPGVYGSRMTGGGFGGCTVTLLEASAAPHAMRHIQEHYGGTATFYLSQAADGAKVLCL
#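 Human GALK (5 nM) was incubated with 35 uM ATP and 100 uM galactose in 20 mM HEPES pH 8.0 with MgCl2, NaCl, DTT and BSA for 1 h at room temperature. Remaining ATP was measured by Kinase-Glo Plus luminescence.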
# HTT-AS promoter: activates huntingtin-antisense promoter activity. HEK293 HTT-AS promoter firefly luciferase reporter, 24 h; response scale: percent change from vehicle, -100% = no light. Potency, µM (titrated, usually from 57.5 µM), usual class: activators. 48,000 tested, 0.24% active; further: nearly all actives have a fitted effect of over 55% in size
#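 HEK293 Fluc reporter, 2,500 cells/well, 24 h pre-culture; cpds up to 57.5 uM final, 24 h 37 degrees C; Dual-Glo, 10 min RT; normalized vehicle = 0%, zero RLU = -100%.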
# SKOV3 invasion: inhibitors of ovarian cancer cell adhesion and invasion in omental model | SKOV3ip1-GFP adhesion/invasion on 3D omental model, fluorescence | Potency, µM (highest dose often 45.8 µM), actives largely listed as inhibitors | 46,000 tested, 0.1% active | AID 1963576; further: nearly all actives have a fitted effect of over 65% in size
#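 A 3D layer of primary human omental fibroblasts, mesothelial cells, fibronectin and collagen I, grown 48 hr, received SKOV3ip1-GFP cells in serum-free medium plus compounds at 0.36-46 umol/L. After 2 hr RT and 16 hr 37 C, fixed adherent GFP cells were counted; normalized to DMSO and tomatine.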
# HTT prom inh: HTT promoter inhibition; HEK293 HTT promoter firefly luciferase reporter, 24 h; Potency, µM (highest dose often 57.5 µM), actives largely listed as inhibitors; 48,000 tested, 0.93% active; further: nearly all actives have a fitted effect of over 50% in size
#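 Luminescence was read after Dual-Glo reagent and a 10 min room-temperature incubation. Values were normalized to vehicle (0% activity) and zero RLU (-100% activity). Reporter HEK293 cells had been exposed to compounds (up to 57.5 uM final) for 24 h.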
# Hits are given with their value; - = inactive; ? = inconclusive; . = no result given; ! = a repeat was not active; [ ] = remark or other dose. The call rests on the fitted dose curve; in most records, active means well fitted curve in the direction sought with a large enough effect; inconclusive means small, poorly fitted or top-dose-only effect, or another doubt; inactive means no such curve, though single readings can be large; an effect the other way counts as inactive or inconclusive.
SMILES,PTAP-TSG101 blk,NTMT1 inhibitor,GALK inhibitor,HTT-AS promoter,SKOV3 invasion,HTT prom inh
Cc1ccc(OCCn2c(CCNC(=O)c3ccccc3C)nc3ccccc32)cc1,.,-,.,.,.,.
CCn1nnc2c(N3CCOCC3)nc(-c3ccc(NC(=O)Nc4ccc(C(=O)N5CCN(C)CC5)cc4)cc3)nc21,.,-,.,-,-,?
CCOC(=O)c1csc(-n2nc(-c3ccc(F)c(F)c3)c(Cc3ccc(S(N)(=O)=O)cc3)c2N)n1,.,-,.,.,.,.
COc1cc(NC(=O)CCCSc2nc(-c3ccco3)cc(C(F)(F)F)n2)cc(OC)c1OC,-,-,-,-,-,?
Cc1cccc(-n2nnc(-c3nc(-c4cccs4)no3)c2N)c1C,-,-,-,0.35µM,-,-
CCOc1ccc(C(=O)Nc2ccc(S(=O)(=O)N(Cc3ccccc3)c3ccccc3)cc2)cc1,-,-,-,-,-,1.8µM
O=C(Nc1cc(Cl)cc(Cl)c1)c1ccc(F)c(S(=O)(=O)NCc2ccccc2Cl)c1,-,-,-,-,?,?
Cc1ccc(Nc2c(-c3ccc(N(C)C)cc3)nc3ccccn23)cc1,-,?,-,2µM,-,-
CCc1ccc2nc(N3CCC(C(=O)O)CC3)sc2c1,-,-,-,-,-,10µM
COc1ccc(N2CCN(C(=O)c3ccc4nc(N5CCC(C)CC5)sc4c3)CC2)cc1,-,-,-,-,-,2.2µM
Cc1cccc(N2CCN(S(=O)(=O)c3cc(C(=O)Nc4ccc(Oc5ccccc5)cc4)ccc3F)CC2C)c1 (configuration not stated),-,-,-,-,-,1µM
Cc1cc(-c2ccc(C)c(S(=O)(=O)N3CCOc4ccc(Cl)cc43)c2)on1,-,-,-,-,-,28.2µM
CCN1CCN(c2ccc(NS(=O)(=O)c3c(C)nc4sccn4c3=O)cc2Cl)CC1,-,-,-,-,-,16µM
CN(C)c1cc(NC(=O)CNC(C)(C)C)c(O)c2c1C[C@H]1C[C@H]3[C@H](N(C)C)C(=O)C(C(N)=O)=C(O)[C@]3(O)C(=O)C1=C2O,.,40µM,.,.,.,.
Cc1ccc(Cl)cc1N1CCN(C(=O)c2ccc3nc(N4CCC(C)CC4)sc3c2)CC1,-,-,-,-,-,3.5µM
Cc1ccccc1NS(=O)(=O)c1ccc2c(c1)NC(=O)CCS2,-,-,-,-,-,-
O=C(Nc1cccc(F)c1)C1CCN(S(=O)(=O)c2ccc3[nH]c4c(c3c2)CCCCC4)CC1,-,-,-,-,-,25.1µM
CCOc1ccccc1NC(=O)c1nc(S(=O)(=O)Cc2cccc(C)c2)ncc1Cl,-,-,-,-,-,-
Fc1cc(Nc2nc(-c3ccncc3)nc3ccccc23)ccc1OCC(F)(F)F,.,-,.,.,.,.
CSc1ccc(CCNc2ncnc3onc(-c4ccc(Cl)cc4)c23)cc1,-,-,-,-,-,18µM
CCNCCc1ccc(CN(CC)c2cc(OC)ccc2[C@@H]2CCc3cc(O)ccc3C2)cc1,.,45µM,.,.,.,.
CC(=O)O[C@@H]1[C@@H](O)[C@H](O[C@H]2CC[C@]34C[C@]35CC[C@]3(C)[C@@H]([C@@]6(C)CC[C@@H](C(C)(C)O)O6)[C@@H](O)C[C@@]3(C)[C@@H]5C[C@H](O[C@@H]3O[C@H](CO)[C@@H](O)[C@H](O)[C@H]3O)[C@H]4C2(C)C)OC[C@H]1O,.,-,.,.,.,.
COc1cc(OC)c(NS(=O)(=O)c2ccc3c(c2)NC(=O)CCS3)cc1Cl,-,-,-,-,-,28µM
Cc1cc(Nc2ncnc3ccc(-c4ccc(CNCCS(C)(=O)=O)o4)cc23)ccc1Oc1ccn2ncnc2c1,.,22µM!,.,-,-,?
O=C(C[C@@H]1C(C(=O)O)=CO[C@@H](O[C@@H]2O[C@H](CO)[C@@H](O)[C@H](O)[C@H]2O)/C1=C\CO)OCCc1ccc(O)cc1,.,-,.,.,.,.
SMILES,PTAP-TSG101 blk,NTMT1 inhibitor,GALK inhibitor,HTT-AS promoter,SKOV3 invasion,HTT prom inh
Cc1nc2ccc(C(=O)N3CCC4(CC3)CC(=O)c3c(cnn3C(C)C)C4)cc2[nH]1,.,-,.,.,.,.
CSC[C@H]1CN(Cc2c[nH]c3c(N)ncnc23)C[C@@H]1O,.,-,.,.,.,.
O=C(NCc1ccccc1)c1nc(S(=O)(=O)Cc2ccccc2)ncc1Cl,-,-,-,-,?,?
CCc1oc2ccccc2c1C(=O)c1cc(I)c(O)c(I)c1,.,20µM,.,-,.,-
Cc1ccc(C)c(NS(=O)(=O)c2ccc3c4c(cccc24)C(=O)N3)c1,-,44.7µM,-,-,-,?
COc1ccc(C2=C(C)C(=O)N(Cc3ccc(C(=O)Nc4ccc(F)cc4C)cc3)S2(=O)=O)cc1,-,-,-,-,?,10µM
CC(C)(CO)n1cc(C(=O)c2cncc(NC(=O)Cc3ccc(Cl)cn3)c2)c2cnc(N)nc21,.,-,.,.,.,.
CCS(=O)(=O)c1ncc(Cl)c(C(=O)NCc2ccccc2)n1,-,-,-,-,10µM,?
Cc1ccc(C(=O)Nc2ccc(S(=O)(=O)N(Cc3ccccc3)c3ccccc3)cc2)cc1,-,-,-,-,-,?
CCOc1ccc(OCc2ccc(C(=O)Nc3cc(OC)c(OC)c(OC)c3)o2)cc1,-,-,-,-,-,-
COc1ccc(CCc2nc3c(C)c(-c4c(C)noc4C)c(C)cc3n2CCN2CCOCC2)cc1,.,-,.,.,.,.
O=C(CSc1nnc2[nH]c(=O)cc(-c3ccccc3)n12)Nc1ccccc1C(F)(F)F,-,-,-,11.2µM,-,-
CC(C)C[C@@H](N)C(=O)N[C@H]1C(=O)N[C@@H](CC(N)=O)C(=O)N[C@H]2C(=O)N[C@H]3C(=O)N[C@H](C(=O)N[C@H](C(=O)O)c4cc(O)cc(O)c4-c4cc3ccc4O)[C@H](O)c3ccc(c(Cl)c3)Oc3cc2cc(c3O[C@@H]2O[C@H](CO)[C@@H](O)[C@H](O)[C@H]2O[C@H]2C[C@](C)(N)[C@H](O)[C@H](C)O2)Oc2ccc(cc2Cl)[C@H]1O,.,-,.,.,.,.
Cc1ccc(-c2nc3ccccn3c2Nc2ccc3c(c2)OCCO3)o1,-,16µM,-,-,-,-
COc1ccccc1NC(=O)c1c(NCc2ccc(C)o2)sc2c1CCCCC2,-,28.2µM,-,-,-,-
O=C(NCCN1CCCC1)[C@H](Cc1ccc(OS(=O)(=O)c2cccc3cnccc23)cc1)NS(=O)(=O)c1cccc2cnccc12,.,-,.,.,.,.
CC1=C(C(=O)Nc2ccc(C)cc2)C(c2ccccc2Br)N=C(Nc2nc3ccccc3o2)N1 (configuration not stated),.,-,.,.,.,.
CCC(Cc1ccccc1)NC(=O)c1ccc2nc(N3CCC(C)CC3)sc2c1 (configuration not stated),-,-,-,-,-,1.3µM
C=CC(=O)N1CC[C@@H](Oc2nc(Nc3ccc(N4CCC(N5CCN(C)CC5)CC4)cc3)c(C(N)=O)nc2CC)C1,.,3.98µM,.,.,.,.
CC1OC(OC2C(CO)OC(OCC3OC(OC(=O)C45CCC(C)(C)CC4C4=CCC6C7(C)CCC(OC8OC(CO)C(O)C(OC9OC(CO)C(O)C(O)C9O)C8O)C(C)(C)C7CCC6(C)C4(C)CC5)C(O)C(O)C3O)C(O)C2O)C(O)C(O)C1OC1OC(CO)C(O)C(O)C1O (configuration not stated),.,-[6.45 µM],.,.,.,.
CCOc1ccc(-c2cc(CCCC(=O)NCCc3ccc(OC)c(OC)c3)no2)cc1,-,?,-,-,-,?

# Source: PubChem BioAssay (National Center for Advancing Translational Sciences (NCATS))
